The nature of experiment [1]: Wnt pathway potentiators raising nuclear beta-catenin – imaging, WNT3A-conditioned medium, mouse C2C12, NPC library, primary screen (AID 1117326; in the data active = nuclear beta-catenin stimulation mostly above about 4.2%, no sharp cut-off; inactive = mostly below about 10%). The note with it: stronger effect = higher value.
Experiment [2] can be described thus: stimulators of insulin release from INS-1E, primary screen, cell-based, 5 mM glucose, NPC library (AID 1117329;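 active = compound raises insulin release from rat beta cells at 5 mM glucose, no numeric limit stated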). Conditions: rat INS-1E insulin secretion, at 10 µM, stronger effect = higher value.
A short description of experiment [3]: growth inhibition of GSK3B-pretreated HCT116 cells – cell-based, CellTiter-Glo, 0.2 to 20 µM (AID 1117336;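 active = compounds lowering colon cancer cell viability after pretreatment blocking the GSK3B kinase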). Conditions: HCT116 viability after GSK3B inhibitor, at 20 µM, stronger effect = higher value. In general terms: In ATP-based viability assays light output follows the ATP content of the culture.
Experiment [4] can be described thus: inhibition of endothelial tube formation, primary screen, imaging, VEGF stimulated, CD31 staining, tube area, NPC library (AID 1117340;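 active = compound that reduces growth-factor-driven endothelial tube area in a mixed cell culture, no cutoff stated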). Conditions: VEGF-stimulated ADSC/ECFC co-culture, at 10 µM, stronger effect = higher value.
Experiment [5] in a line: GLP1 release stimulators, primary, NCI-H716, NPC library (AID 1117341;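 active = compound raises GLP1 secretion from the human gut endocrine cells, with no numeric limit stated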). Conditions: NCI-H716 cells, at 10 µM, stronger effect = higher value.
Experiment [6] in a line: HCT116 colon cancer cell growth inhibition, primary screen, CellTiter-Glo luminescence, NPC library (AID 1117342;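 active = compounds that lower survival of HCT116 colon cancer cells in the luminescence readout, no numeric limit stated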). Conditions: at 20 µM (top of the series).
The nature of experiment [7]: reduced SW480 viability measured with CellTiter-Glo, NPC library, primary (AID 1117343;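 active = compounds that lower viability of the colon cancer cells in the luminescence readout, with no numeric limit stated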). Conditions: CellTiter-Glo luminescence; at 20 µM (top of the series) unless noted.
Experiment [8] can be described thus: NPC library primary testing for decreased DLD-1 cell viability via CellTiter-Glo (AID 1117346;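 active = compounds that lower survival of DLD-1 colon cancer cells in the luminescence readout, no cutoff given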). Conditions: DLD-1 viability, CellTiter-Glo luminescence; at 20 µM (top of the series).
Experiment [9] has as its system Aerobactin synthetase IucA (Klebsiella pneumoniae). The experiment can be described thus: inhibition of K. pneumoniae IucA enzyme – biochemical, Tocris library, absorbance (AID 1345561; call rule not given here;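 note: 100% = enzyme without compound and 0% = no enzyme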). The note with it: purified IucA enzyme assay, absorbance (OD) read-out; stronger effect = lower value;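 tested at 8 µM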.
Experiment [10] is described as follows: viability loss in pontine glioma line – cell-based, SU-DIPG-XIII, MIPE4.0, CellTiter-Glo, qHTS, dose response (AID 1347061; cut-off not given, nearly all actives have AC50 up to about 37 µM;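 note: cells exposed to compound for 48 hours before readout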). Conditions: CellTiter-Glo ATP luminescence.
A short description of experiment [11]: growth inhibition of DIPG cells – cell-based, MIPE4.0 library, CellTiter-Glo luminescence, qHTS (AID 1347066; cut-off not given, nearly all actives have AC50 up to about 30 µM;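 note: cells exposed to compound for 48 hours before readout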). The note with it: SU-DIPG-VI viability, CellTiter-Glo ATP luminescence.
Experiment [12] is described as follows: growth inhibition of DIPG cells – cell-based, MIPE5.0 library, qHTS (AID 1347068; cut-off not given, nearly all actives have IC50 up to about 30 µM). Conditions: SU-DIPG-XXV viability. For orientation: In qHTS, concentration-response curves come from the screen itself.
Experiment [13] can be described thus: viability loss with induced miR-34 in A549 – imaging, A549 dox-inducible miR-34, nuclei and caspase counts, primary screen (AID 1347080;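 active = compounds whose cell count with miR-34 switched on is under 0.7 times the count with it off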). The note with it: A549 miR-34 inducible, Hoechst nuclei count, 48 h.
Experiment [14] in a line: galactose survival enhancers in mitochondrial complex I cybrids – cell-based, galactose medium, ATP luminescence, primary screen (AID 1645843).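 Note: positive z means more ATP and so rescue of galactose-driven cybrid death.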 Conditions: complex I mutant cybrid cells, 72 h, stronger effect = higher value.
A short description of experiment [15]: P. berghei load reduction in hepatocytes – cell-based, HepG2, luciferase luminescence, HepG2 viability, primary screen (AID 624349; in the data active = parasite load remaining mostly below about 12%, no sharp cut-off; inactive = mostly above about 10%;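 note: 100% = mean of DMSO negative control wells on the same plate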). The note with it: P. berghei liver stage in HepG2, luciferase luminescence, concentration not given here; parasite load remaining: stronger effect = lower value; viability: measured here: HepG2 viability without parasites.
Experiment [16] is described as follows: viability loss in pontine glioma line – cell-based, SU-DIPG-XVII, MIPE5.0, CellTiter-Glo, qHTS, dose response (AID 1347060; cut-off not given, nearly all actives have AC50 up to about 26 µM). The note with it: CellTiter-Glo ATP luminescence.
Experiment [17] in a line: MELAS cybrid and Rieske KO viability enhancers – cell-based, MELAS cybrids, Rieske KO mouse fibroblasts, CellTiter-Glo, primary screen (AID 1508586;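 active = mean z-score across replicates of 1.96 or higher in either the MELAS or the Rieske mutant cell line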;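 note: z relative to plate mean and SD of compound and empty wells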). Conditions: low glucose.
Where [18] appears, read: stronger effect = lower value, cell number ratio, induced over uninduced.
Where [19] appears, read: measured here: relative caspase fold change +Dox/-Dox.
Setting [20] is: measured here: total cells with miR-34 induction, stronger effect = lower value.
Setting [21] is: measured here: total cells without miR-34 induction.
[22] abbreviates: MELAS cybrid survival, CellTiter-Glo 48 h, stronger effect = higher value.
Setting [23] is: Rieske KO mouse fibroblast survival, CellTiter-Glo 72 h.

Molecules are shown by their SMILES. “And” between values parts separate entries of the source, which are not always exact repeats. Equal values may be shown once. Results filed as inconclusive are left out. The source made the active and inactive calls.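 Rule for the calls, unless noted: active = z-score of at least 1.8 in each of two replicates, scored against plate mean and spread of sample wells; inactive = the rest.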

With `Cn1ccc2cc3c(cc21)CCN3C(=O)Nc1cccnc1`, the nuclear beta-catenin stimulation is 0.8% (inactive) in experiment [1] (at 10 µM) and -1.3% in experiment [1] (stimulation, at 2 µM). In experiment [2], the insulin secretion stimulation was -1.4% (inactive). The viability decrease in experiment [3] is -4.4% (inactive). Also, the tube area decrease in experiment [4] was -4.4% (active). Moreover, the GLP1 secretion stimulation in experiment [5] is 0.1% (inactive). In addition, in [6], the inhibition of viability was 24.2% (inactive). The viability decrease (inhibition) was 12.7% (inactive) in experiment [7] and -22.3% (inactive) in experiment [8]. The remaining activity (usually the signal under treatment as a percentage of the control signal) in experiment [9] was 117% (inactive). For the same molecule, the AC50 (as a rule, the midpoint of the concentration-response curve, whichever way the signal moves) in [10] was 14.8 µM (active). In addition, the molecule was classed as inactive in [11] and in experiment [12]. Also, the fold change in [13] (setting [18]) was 1.01 (inactive) and 0.974 (inactive); in experiment [13] (setting [19]) it was 1.08 and 0.723. In addition, the cell count in [13] (setting [20]) is 11100 and 8340; in [13] (setting [21]), 11000 and 8560. Moreover, the z-score in experiment [14] is 1.23 (inactive) and 0.545 (inactive).
On to `C[C@@H](CN1CC(=O)NC(=O)C1)N1CC(=O)NC(=O)C1`, for which the nuclear beta-catenin stimulation is 9.7% (inactive) in experiment [1] (at 10 µM) and 13.9% in [1] (stimulation, at 2 µM). The insulin secretion stimulation in experiment [2] was 5.3% (inactive). In addition, the viability decrease in experiment [3] is 70.9% (active). In experiment [4], the tube area decrease is 37.9% (inactive). For the same molecule, the GLP1 secretion stimulation in experiment [5] is -2.7% (inactive). Moreover, the inhibition of viability in experiment [6] was 62% (active). Moreover, the figures for the viability decrease (inhibition) in experiment [7] and in experiment [8] were 53.1% (active) and 47.2% (inactive), respectively. Moreover, in experiment [9], the remaining activity was 106% (inactive). Besides, the outcome in [10] and in [12] was inactive. Further, the results for the fold change in [13] (setting [18]) and in experiment [13] (setting [19]) were 0.977 (inactive) and 1.07, respectively. The cell count in [13] (setting [20]) came to 8720; in experiment [13] (setting [21]) it was 8920. Also, the z-score in experiment [14] is 0.075 (inactive).
`C1COC(NC(C2CC2)C2CC2)=N1`: in experiment [15], the parasite load remaining is 46.7% (inactive). Also, the viability (in general, a read-out of living cells in per cent, often relative to untreated cells) in experiment [15] was 103%. For the same molecule, the nuclear beta-catenin stimulation in experiment [1] (at 10 µM) is 0.2% (inactive); in experiment [1] (stimulation, at 2 µM), -0.7%. Besides, the insulin secretion stimulation in [2] was 1.6% (inactive). In addition, in experiment [3], the viability decrease is -1.8% (inactive). The tube area decrease in experiment [4] was -7.6% (inactive). In experiment [5], the GLP1 secretion stimulation is 1.5% (inactive). In experiment [6], the inhibition of viability is 5.7% (inactive). Besides, the viability decrease (inhibition) in experiment [7] was -4% (inactive); in experiment [8] it was 7.9% (inactive). For the same molecule, the remaining activity in experiment [9] was 98.2% (inactive). The result in experiment [16], in experiment [10], in [11] and in experiment [12] was inactive. For the same molecule, the fold change in experiment [13] (setting [18]) is 0.947 (inactive) and 0.935 (inactive) and 0.925 (inactive); in experiment [13] (setting [19]), 1.18 and 0.627 and 1.06. Besides, the cell count in experiment [13] (setting [20]) was 9720 and 9420 and 10200; in experiment [13] (setting [21]), 10300 and 10100 and 11000. Also, the z-score is 0.462 (inactive) in experiment [17] (setting [22]); 0.9 in experiment [17] (setting [23]); 0.365 (inactive) and -0.285 (inactive) and 0.8 (inactive) in [14].
In the case of `CN=C(NC#N)NCCSCc1csc(N=C(N)N)n1`, the parasite load remaining in experiment [15] is 42.8% (inactive). Besides, in [15], the viability came out at 132%. Besides, the nuclear beta-catenin stimulation was -0.6% (inactive) in [1] (at 10 µM) and -1.8% in experiment [1] (stimulation, at 2 µM). Besides, the insulin secretion stimulation in experiment [2] is 0.3% (inactive). Besides, the viability decrease in experiment [3] is 5.8% (inactive). The tube area decrease in experiment [4] is 14.5% (inactive). For the same molecule, in [5], the GLP1 secretion stimulation is 0% (inactive). Further, the inhibition of viability in [6] is -2.7% (inactive). Also, the viability decrease (inhibition) in experiment [7] was -14.2% (inactive); in experiment [8] it was -5.4% (inactive). Also, the remaining activity in [9] was 91.8% (inactive). For the same molecule, the fold change was 0.914 (inactive) and 0.897 (inactive) in experiment [13] (setting [18]); 0.888 and 0.977 in [13] (setting [19]). Besides, the cell count in experiment [13] (setting [20]) is 8420 and 9980; in experiment [13] (setting [21]), 9210 and 11100. In addition, the z-score is -0.55 (inactive) in experiment [17] (setting [22]); -0.51 in [17] (setting [23]); 0.35 (inactive) and 0.345 (inactive) in experiment [14].
